From the supplement of paper PMC10681739

biological target: RUNX1 (UniProt Q01196); test: RUNX1 binding intensity (PBM fluorescence), RUNX1 alone (arbitrary fluorescence units); higher = stronger binding; conditions: RUNX1 concentration 2 nM; ETS1 concentration 0 nM
Protocol: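 Cooperative gcPBM on 36-bp genomic probes with neighbouring ETS1 and RUNX1 sites. Recombinant human RUNX1 (2 nM) was incubated alone or with ETS1 (25 nM) and detected with anti-RUNX1 antibody plus Alexa488 secondary. Values are medians over 4 replicate spots; the RUNX1+ETS1 data were normalised to the RUNX1-only data. The probes sit in constant array flanks that are not printed.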
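Also: Full-length recombinant human RUNX1 bound to double-stranded 36-bp genomic probes on a high-density microarray, scored as Alexa488 fluorescence per spot via anti-RUNX1 antibody, median of four replicate spots.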

RUNX1, sequence (Q01196 whole entry): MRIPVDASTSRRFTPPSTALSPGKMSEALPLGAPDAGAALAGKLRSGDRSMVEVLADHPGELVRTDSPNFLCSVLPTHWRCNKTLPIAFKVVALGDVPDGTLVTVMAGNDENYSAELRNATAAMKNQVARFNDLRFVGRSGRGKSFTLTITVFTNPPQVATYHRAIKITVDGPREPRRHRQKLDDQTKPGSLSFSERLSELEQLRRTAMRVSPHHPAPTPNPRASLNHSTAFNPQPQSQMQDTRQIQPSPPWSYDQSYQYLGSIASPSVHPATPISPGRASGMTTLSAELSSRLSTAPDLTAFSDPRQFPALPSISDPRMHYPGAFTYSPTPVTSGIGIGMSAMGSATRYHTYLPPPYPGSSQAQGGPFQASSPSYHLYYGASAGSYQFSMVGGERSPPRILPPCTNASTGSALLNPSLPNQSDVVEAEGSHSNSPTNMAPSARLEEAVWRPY

Sequence | RUNX1 binding intensity
GGGCTCCCAGAAGGATGTGGTTTCTGAGTACGTTGG | 906
TCTCCCGGAACTGCTCCTTCACCATGATGACCGCTG | 966
CTTTGTTACTTTGGGGAAATGTGGTTCTGCGCCACC | 1110
AGGGCTGAAACAGGATGTGGTGAGTGAGGTAGGGTG | 816
ACGAGGTTGGCCTCATCCGGTGGTTTTCGCAGCACG | 837
GATGGTGTCTTTTGGGGATGTGGGTTTGGGGGATGG | 835
CAAGCACATTACGGAAGAGGCTGACCGCAAATACGA | 4550
TGTGTAACTTCCTGGCTTTGGTGGTTTCCCCCTCCT | 757
TATCGACAAAAGTTCCGGCCCGCGGTAGCGGAGGGA | 879
CCAGTACCCCACTTCCTGACCAAACCACAAAGGTCA | 2980
AGGAGTGTCACTTCCTCTTTCCTCACCACAGCCTCC | 1040
GCCACATATTTCCTGTGACAACCCTGTGGTGTGGCT | 848
GCTGATAAAACAGGATGTGGTAAAGAAGCCGGCCAA | 817
GCCGCCGTTTCCTGATTGGTTGTGGGTGGCTACCTC | 834
AGACCCGGAAATGGTGGGTGTTTCTTGCAACCACGG | 668
GTGGCCTCTTCAACAGGAAACCACAATATTTTTGTT | 1410
GAAGGAAGTGGAGACAGTAAGGGGAAACCACAAACC | 922
CCACGGCTGGCTTCCTGTGTGGTTGGCACGCCTTAC | 772
GCCCAGGCAGGAAGCCAGGCGCCCACAGGTTGGCAG | 643
TTGCTCCCGGAAGCCCCGCCCGACCGCGGCTCCTGA | 865

Sequence | RUNX1 binding intensity
AGCGTTTCCTGCCTGTCTGGGGCTGACAAACCACAA | 930
ACAATAACAGGAAGTGGTGGGGACTGCGGTGACCTG | 865
GGCTGCGACTTCCGGACTGCTCCTGGCCGCAGGGGG | 813
CAACTGACCGGACAGAACACAGCCACAAAACACGAG | 944
ACCATCCTGTAGTCTGTTAAGTGAGCAACCGCATTA | 1130
GCACACCGGAACTCACACCTGAAACCACAGAACCAA | 2180
GAGCAGTGGTGGGAAATGTGGGGTTGGGGGTAAAGG | 874
CCCCTACTTCCCTTTTTGCTGGGCCGCAGTTTCGGT | 1490
TTACCCCGGCGGAACGGAGGCCTGCGGTCGCGGCGG | 941
GAGGGACAGGATGCCGCCAGGAACCACAAGAGCTTC | 844
GGGGCGGCTTCCGGCGGCGTGACCTGACCGCAAGAG | 2950
TCAGGGGTGGGAGGAAGTGGTTAGGATCAGCCTGGG | 776
GTTTCCACTTCCTGCTGTGCAGCAGTACCACCAAGA | 992
GAGGAGGAAAGCGGAAGCGCTGCCCGCAGTGGTAGG | 651
TGGTTTCCGGGCTGGGGTTAGAATAGGCCACAAGGT | 787
TCGGAGACGGCGAAAGGAAACCGCAAGGAGGCCACC | 4180
GGGAGGTCACATCCTGCCCGCGGTCTCAGAAAAGCT | 782
TTCACAACACAGGATGTGCGGTATTATACGGCAAAG | 898
GCTTGTCTTCCGGTTTCGTCGCCGCCGCAGGCGCAC | 840
TCAATAAGACAGGATGTTCTCCAACCGCATTAAGCT | 854
